In PubChem BioAssay (Tox21) one finds outcome, Potency and ratio activity, negative = MMP loss data, which are given here for 25 molecules.

Test [1] can be described thus: qHTS assay for small molecule agonists of the p53 signaling pathway (AID 651631; calls by dose curve; also: nearly all actives have a fitted effect of over 15% in size). A digest of the protocol: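 Quantitative high-throughput format: 4,000 p53RE-bla HCT-116 cells/well, 5 h pre-incubation, 16 h compound exposure at 37 °C, 2 h room-temperature substrate step, fluorescence intensity measured.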
(In general: Quantitative high-throughput screening tests each substance at several concentrations.)

A short description of test [2]: qHTS assay for small molecules that induce genotoxicity in human embryonic kidney cells expressing luciferase-tagged ATAD5 (AID 651632). Also: nearly all actives have a fitted effect of over 15% in size. A digest of the protocol:
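Cells were seeded at 2,000 per well, dosed with compound, and incubated 16 hr at 37C in 5% CO2. Luciferase activity was then quantified after a 30 min room-temperature incubation with Amplite.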

Test [3] can be described thus: qHTS assay for small molecule agonists of the p53 signaling pathway - cell viability (AID 651633; calls by dose curve;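 also: p53RE-bla HCT reporter cells with a stable beta-lactamase p53 reporter; series mostly up to about 83 µM; nearly all actives have a fitted effect of over 30% in size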). A digest of the protocol:
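Viability counter-read: CellTiter-Glo luminescence (30 min, room temperature) in the same p53RE-bla plates. These plates had been exposed to compounds for 16 h at 37 C.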

The nature of test [4]: qHTS assay for small molecules that induce genotoxicity in human embryonic kidney cells expressing luciferase-tagged ATAD5 - cell viability (AID 651634; calls by dose curve; also: nearly all actives have a fitted effect of over 25% in size). The method, boiled down:
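Cells (HEK293T, luciferase-tagged ATAD5) are seeded at 2,000 per well, dosed with compound or DMSO vehicle, and incubated 15.5 hr at 37C and 5% CO2. CellTiter-Fluor is added for 30 min before fluorescence is measured.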

Test [5] is described as follows: qHTS assay for small molecule disruptors of the mitochondrial membrane potential - cell viability (AID 720634; calls by dose curve; also: nearly all actives have a fitted effect of over 20% in size; also: potency is read from the fitted curve at half-maximal effect). The method, boiled down:
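Cytotoxicity was measured by ATP quantitation in HepG2 wells that had first been treated with compound for 1 hr and stained with m-MPI dye; CellTiter-Glo incubation was 30 min at room temperature.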

Test [6] can be described thus: qHTS assay for small molecule disruptors of the mitochondrial membrane potential (AID 720635). Also: potency is read from the fitted curve at half-maximal effect. The method, boiled down: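 Mitochondrial membrane potential tracked with Mito-MPS dye, red aggregates (ex 540/em 590 nm) against green monomers (ex 490/em 535 nm). Compound treatment 1 hr at 37C, dye 30 min in HepG2.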
Test [7] is described as follows: qHTS assay to test for compound auto fluorescence at 535 nm (green) in HepG2 cells (AID 720675).
Test [8] in a line: qHTS assay to test for compound auto fluorescence at 460 nm (blue) in HEK293 cells (AID 720678). The method, boiled down: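 Blue read-out at excitation 405 nm and emission 460 nm follows overnight compound exposure of HEK293 cells at 37C in 5% CO2. Activity is given as auto fluorescence equivalency to triamterene.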
Test [9] is described as follows: qHTS assay to test for compound auto fluorescence at 590 nm (red) in HEK293 cells (AID 720679). A digest of the protocol: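 Red channel, Ex/Em 540/590nm; signal expressed as equivalency to Rose Bengal sodium. HEK293, 2,000 cells/well, 10% dialyzed FBS; 23 nL compound pinned after 4-5 hr attachment; overnight 37C/5% CO2 before reading.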
A short description of test [10]: qHTS assay to test for compound auto fluorescence at 590 nm (red) in HepG2 cells (AID 720674). The method, boiled down:
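We screened compounds on adherent HepG2 cells, incubating them for an hour at 37 C in 5% CO2 before reading emission at 590 nm under 540 nm excitation; values reflect equivalence to Rose Bengal sodium fluorescence.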

SMILES strings stand for the structures. Where “and” joins values, the source holds several entries; their conditions need not be identical. Equal values may be shown once. Records with an inconclusive call do not appear. The source holds several records for some structures; these can differ, active in one and inactive in another. Calls of active or inactive are those of the source. Unless noted, calls follow the shape of the dose curve; as a rule, active = well fitted curve in the direction sought with a large enough effect in the repeat runs; inconclusive = weak or mixed curves; inactive = no such curve, though single readings can be large; an effect the other way counts as inactive or inconclusive.
% is scaled to controls: 0 for no effect and ±100 for the full control effect.

In the case of `NCCN1CCNCC1`, the call in [1], in [2], in test [3], in test [7], in [8] and in test [9] was inactive. In addition, the Potency entry in test [4], in test [5] and in test [6] was “inactive” throughout.
For `CC(=O)CC(C)(C)O`, the result in test [1], in test [2], in test [3], in test [10], in [8] and in [9] was inactive. For the same molecule, the Potency result in test [4] and in test [5] was “inactive” in each case.
In the case of `C=Cc1ccc(C)cc1`, the molecule was called inactive in test [1], in test [2], in test [3], in test [10], in test [7] and in [8]. Also, the molecule was called inactive in test [9]. In addition, the Potency result in [4], in test [5] and in test [6] was “inactive” in each case.
On to `CC(C)OP(=O)(CP(=O)(OC(C)C)OC(C)C)OC(C)C`, for which the result in [1], in test [2], in [3], in [10], in test [8] and in test [9] was inactive. In addition, the Potency result in test [4] and in test [5] was “inactive” each time.
Take `COc1ccc(C)cc1N`: the outcome in test [1], in test [2], in test [3], in [10], in [7] and in test [8] was inactive. The result in test [9] was inactive. The Potency result in test [4], in [5] and in [6] was “inactive” throughout.
For the molecule `COc1ccccc1OCC(O)CO` (configuration not stated), the result in [1], in test [2], in test [3], in test [10], in test [7] and in test [8] was inactive. Also, the call in test [9] was inactive. For the same molecule, the Potency result in [4], in test [5] and in test [6] was “inactive” each time.
`Cc1ccc([N+](=O)[O-])cc1S(=O)(=O)O`: the molecule was classed as inactive in test [1], in test [2], in test [3], in test [7], in test [8] and in test [9]. Further, the Potency entry in [4] and in [5] was “inactive” each time.
In the case of `CCOC(=O)n1ccn(C)c1=S`, the outcome in test [1], in test [2], in [3], in test [8] and in [9] was inactive. In addition, the Potency entry in test [4], in [5] and in test [6] was “inactive” in each case.
Take `CCc1ccccc1CC`: the call in test [1], in test [2], in test [3], in test [10], in [8] and in test [9] was inactive. Also, the Potency entry in [4] and in test [5] was “inactive” throughout. In test [6], the ratio activity, negative = MMP loss was 5.07% [at 17.9 µM] (inactive).
On to `CCO[Si](CCCN)(OCC)OCC`, for which the molecule was classed as inactive in test [1], in [2], in test [3], in test [7], in test [8] and in test [9]. The Potency entry in [4], in test [5] and in [6] was “inactive” each time.
Take `Cc1ccc(S(=O)(=O)N=C=O)cc1`: the call in test [1], in [2], in test [3], in test [10], in test [7] and in test [8] was inactive. For the same molecule, the call in [9] was inactive. Moreover, the Potency result in test [4], in test [5] and in test [6] was “inactive” throughout.
Regarding `CN/C(=C\[N+](=O)[O-])NCCSCc1csc(CN(C)C)n1`, the molecule was classed as inactive in test [1], in test [2], in test [3], in [10], in [7] and in test [8]. Besides, in test [9], the molecule was called inactive. Further, the Potency result in test [4], in test [5] and in [6] was “inactive” throughout.
With `CC(C)CCCCCCCOC(=O)CCCCC(=O)OCCCCCCCC(C)C`, the result in test [1], in test [2], in test [3], in test [10], in [8] and in test [9] was inactive. The Potency result in [4] and in test [5] was “inactive” in each case.
For the molecule `C[Si]1(C)O[Si](C)(C)O[Si](C)(C)O[Si](C)(C)O1`, the molecule was called inactive in test [1], in test [2], in [3], in test [10], in test [7] and in test [8]. In addition, in test [9], the result was inactive. The Potency entry in test [4] and in test [5] was “inactive” each time.
Consider `Cc1ccc(C(C)C)c(O)c1`, for which the call in test [1], in test [2], in test [3], in test [10], in test [7] and in test [8] was inactive. Also, the call in test [9] was inactive. Further, the Potency entry in test [4] was “inactive”. For the same molecule, the Potency entry in test [5] was “inactive and 61.1 µM (active)”.
On to `CC(C)OC(=O)COc1ccc(Cl)cc1Cl`, for which the outcome in [1], in test [2], in [3], in test [7], in [8] and in [9] was inactive. For the same molecule, the Potency entry in test [4], in [5] and in test [6] was “inactive” each time.
Consider `CSc1ccc(Cl)cc1`, for which the result in [1], in test [2], in test [3], in test [10], in test [8] and in test [9] was inactive. Moreover, the Potency entry in test [4] and in test [5] was “inactive” throughout.
`CCCCCC(=O)O`: the molecule was classed as inactive in [1], in test [2], in [3], in test [7], in [8] and in test [9]. Also, the Potency result in test [4], in test [5] and in test [6] was “inactive” each time.
Take `CCCCCCCCCCN`: the call in [1], in [2], in test [3], in test [7], in test [8] and in [9] was inactive. Further, the Potency entry in test [4], in test [5] and in [6] was “inactive” in each case.
In the case of `O=C1CCCC1`, the molecule was classed as inactive in test [1], in [2], in test [3], in [10], in [8] and in test [9]. Also, the Potency entry in test [4], in test [5] and in [6] was “inactive” in each case.
As for `CN(C)c1ccc(Cc2ccc(N(C)C)cc2)cc1`, the result in [1], in test [2], in test [3], in test [8] and in test [9] was inactive. Besides, the Potency result in [4] and in test [5] was “inactive” in each case. Moreover, in test [6], the Potency is 54.7 µM (active) and inactive.
In the case of `C=CCCCCCCCCC(=O)O`, the result in test [1], in test [2], in [3], in test [10], in test [7] and in [8] was inactive. Moreover, in test [9], the molecule was classed as inactive. The Potency result in test [4] and in test [5] was “inactive” each time.
As to `COc1cc(OC)c(C(=O)CCCN2CCCC2)c(OC)c1`, the outcome in test [1], in test [2], in [3], in test [10], in test [7] and in test [8] was inactive. Besides, the result in [9] was inactive. Further, the Potency result in test [4] and in test [5] was “inactive” each time.
Consider `CCNc1cccc(C)c1`, for which the molecule was called inactive in [1], in [2], in [3], in [10], in [8] and in test [9]. Also, the Potency result in [4] and in test [5] was “inactive” in each case.
For `CC(=O)c1ccc(O)cc1`, the call in test [1], in test [2], in [3], in test [10], in test [7] and in [8] was inactive. Besides, the molecule was classed as inactive in [9]. Besides, the Potency entry in test [4] and in test [5] was “inactive” in each case.
